ChEMBL document CHEMBL4513216, “Probing the Open Global Health Chemical Diversity Library for Multistage-Active Starting Points for Next-Generation Antimalarials” (ACS Infect Dis, 2020)
Among all 68,000 compounds or so, about 2,700 (4%) showed an effect of 50% or more. For the sample, strong results were picked, then their nearest neighbours and some compounds at random.

These molecules were tested on Plasmodium berghei (assay: Screen against P. berghei liver stage (PbLuc), transformed with Luciferase, at 2uM). Settings: tested at 2 uM.
Type: functional, HepG2

Compound | INHIBITION [%]
Cc1noc(CCNS(=O)(=O)N2CCCC2c2ccc(C)o2)n1 (stereo unspecified) | 20.34
O=C(C1CCCC1)N1C[C@@H]2CCN(c3cccnc3)C[C@@H]2C1 | -3.25
CNC(=O)C1CCCN(C(=O)OC)C1 (stereo unspecified) | -0.28
CCC[C@H]1CN(CCCO)C[C@@H]1NC(=O)Cn1cc(C)cn1 | 3.97
CCOCC1CN(C(=O)c2ccncn2)Cc2cnn(CC)c21 (stereo unspecified) | 4.99
O=C(NCc1cncc2c1CCN(CC1CCOC1)C2)c1ccno1 (stereo unspecified) | 69.13
CC(C)c1cc(C(=O)N2CCc3nc(C4CCCN4)ncc3C2)cs1 (stereo unspecified) | 67.83
CS(=O)(=O)CCN(Cc1cccc(O)c1)C1CCC(O)CC1 (stereo unspecified) | 50.4
COC(=O)C1CCCN1CC(=O)NCc1ccc(OCC(N)=O)cc1 (stereo unspecified) | -6.33
CC(=O)c1c(C)nn(CC(=O)Nc2ccc(F)cc2)c1C | -16.43
COc1ccc(F)cc1S(=O)(=O)N1CCC(Oc2ccc(Cl)cn2)CC1 | 54.73
Cc1ccc(-c2nc(CN3CCN(CC(=O)N(C)C)CC3)cs2)o1 | 4.18
Cc1nc(N)cc(C2CCN2CCC(N)=O)n1 (stereo unspecified) | 11.32
CC(C)CN1C(=O)CO[C@@H]2CN(C(=O)N(C)C)C[C@H]21 | -20.67
COc1nc2c(cc1C(=O)N1CCCOC(CN3CCCC3)C1)CCC2 (stereo unspecified) | -8.45
O=C(Cc1ccc2c(c1)OCCO2)N1CCCC(n2cncn2)C1 (stereo unspecified) | -7.15
Cc1c[nH]c(C2CCCN(Cc3ccccc3C(=O)O)C2)n1 (stereo unspecified) | -2.35
CC[C@H]1N(Cc2ccco2)CCC[C@]12CCC(=O)N2C | 23.26
O=C1OC2(CCNCC2)CN1CC(=O)N1CCCC1c1nccs1 (stereo unspecified) | 3.62
O[C@@H]1C[C@@H](c2nc(-c3cccnc3)no2)N(C2CCOCC2)C1 | -14.24
Cc1nn(C)c(N(C)C)c1CNC(C)COc1cccc(F)c1 (stereo unspecified) | 34.83
NC(=O)N1CCCN(CC(=O)NCCc2c(F)cccc2F)CC1 | 19.12
O=S1(=O)CCC(n2nc(COc3ccccc3)nc2-c2cnccn2)C1 (stereo unspecified) | -5.42
CCC(CC)CN1C[C@@H]2OCCN(Cc3cnn(C)c3)[C@@H]2C1 | 56.78

Compound | INHIBITION [%]
CC(=O)N1CCCC2(CCN(c3nncs3)C2)C1 (stereo unspecified) | 19.58
CNC(=O)CN1CCOCC12CCN(CCc1ccccc1)CC2 | 53.08
O=C(NCCCn1nc2ccccn2c1=O)NC1CCC(O)CC1 (stereo unspecified) | 8.3
O=C(C1CC1)N1CCN(c2ccc(-n3cncn3)nn2)CC1 | 42.14
Cc1ccc(C2COCCN2C(=O)c2ccc(CN(C)C)cc2)o1 (stereo unspecified) | 27.84
CS(=O)(=O)Cc1ccc(Cl)c(NCc2noc(C3CC3)n2)c1 | -22.2
c1cc(CN2Cc3nccn3CC(Cn3cncn3)C2)ccn1 (stereo unspecified) | -6.68
CN1CCCCCC1C(=O)NCCCn1ncc2ccccc21 (stereo unspecified) | 54.78
Cc1nc(NCCO)cc(C(C)Cn2nc(C)c(C)c2C)n1 (stereo unspecified) | -16.2
CCc1nnsc1C(=O)NCCc1nnc2n1CCC2 | -8.74
Cc1cnc(N2CCc3c(CNc4ccnc(C)n4)cncc3C2)nc1 | -25.4
CCCN(CC(=O)OC)C(=O)c1sc(C)nc1C | -1.29
Cc1oc(-c2nc(C#N)c(NC(C)(C)C)o2)cc1S(=O)(=O)N1CCCC1 | 58.42
Cc1cc(-c2cnc(N3CCOCC3)nc2-c2ccc(C)s2)on1 | 8.09
O=C(CCN1CCCCO1)NCc1cn2c(n1)SCC2 | 21.36
CCCn1nc(C)c(CNC(=O)c2snnc2C)c1C | 32.26
CCS(=O)(=O)N1CCC(Nc2c(F)cc(C#N)cc2F)CC1 | 55.17
O=C(C1CCCCC1)N1CCC2(CC1)CNCc1ccccc12 | 31.27
CCc1[nH]ncc1C(=O)N1CCN(c2nccc(OC)n2)CC1 | -85.11
Cc1nc(NCc2nncn2C2CC2)c2c(CC(C)C)csc2n1 | 36.86
Cc1nn(C)c(N(C)C)c1CNCc1cccnc1N1CCOCC1 | 28.81
O=C(c1c[nH]c(=O)[nH]c1=O)N1CCCC(c2cnccn2)C1 (stereo unspecified) | -15.93
Cc1cnccc1CN1Cc2ccccc2OC2(CCC(CO)CC2)C1 (stereo unspecified) | 19.76
CC(=O)NCCC1CCCCN1S(=O)(=O)c1cccc(F)c1 (stereo unspecified) | 50.91

Compound | INHIBITION [%]
CC(=O)N(C)CC(=O)NC1(c2ccc(Cl)c(Cl)c2)CC1 | 23.45
Cc1nc(C2CCCN(C(=O)c3cc(Cl)c4c(c3)OCO4)C2)no1 (stereo unspecified) | 50.05
Cc1ccc(-c2noc(C(O)CC(C)C)n2)nn1 (stereo unspecified) | -12.08
COc1ccc(NC(=O)N2CCCC2c2ccco2)cc1OC (stereo unspecified) | -28.88
O=C(Cn1cccn1)Nc1ccc(N2CCOCC2)cc1 | 45.12
CCc1n[nH]c(C2CN(C(=O)c3ccc(Cl)cn3)CCO2)n1 (stereo unspecified) | 22.69
COCCN1CC(Nc2nc(C(C)C)nc3c2cnn3C)CC1=O (stereo unspecified) | 57.34
CN(Cc1ccncc1)C1COC2(CCN(Cc3cccs3)CC2)C1 (stereo unspecified) | -3.11
CCOC(=O)N1CCN(c2nc(NC3CC3)c3ccccc3n2)CC1 | 27.85
O=C(CCN1CCCCO1)N1CCC(CO)(CCc2ccccc2)CC1 | 12.56
CN(Cc1ccc(Cl)s1)C(=O)c1ccccc1OCC(N)=O | 54.75
O=C1CCC2(CCC(NCc3ccoc3)CC2)N1 (stereo unspecified) | -29.46
CN(C)Cc1cc(=O)n2c(n1)CN(C(=O)c1ccc[nH]1)CCC2 | -16.33
CSCCC(NC(N)=O)C(=O)NCc1c(C)nn(-c2ccccc2)c1C (stereo unspecified) | -58.01
COc1coc(CN2CCCC(CCc3ccc(F)cc3)C2)cc1=O (stereo unspecified) | 30.44
Cn1cc(N2CCC(NC(=O)c3ccccc3F)C2=O)cn1 (stereo unspecified) | 63.1
Cc1cnc2[nH]c(C(F)(F)F)c(CN3CCCC(CO)C3)c2c1 (stereo unspecified) | 18.87
CN1CCN(c2ncc3c(=O)n(Cc4ccco4)ccc3n2)CC1 | 59.01
Cn1cnc2c1C(COCC1CCOCC1)CN(C(=O)c1ccco1)C2 (stereo unspecified) | -39.19
CC(c1ccccn1)N(C)Cc1ccc(-n2ccnc2)cc1 (stereo unspecified) | 2.67
CCS(=O)(=O)c1ncc(CN(C)Cc2ccccc2Cl)n1CCOC | -5.13
Cc1cc(C)n(NC(=O)c2ccc(Cl)cc2Cl)c(=O)c1 | -3.05
CCOCCN1CCCC1CS(N)(=O)=O (stereo unspecified) | -7.76
